Source: PubChem BioAssay (Tox21)
Several values for one entry are separate records, joined by “and”; a condition that tells them apart may be missing. Equal values may be shown once. Results filed as inconclusive are left out. A call without a number means that no potency is given here. Where a structure was tested more than once in an assay, its records may differ in their call. Activity calls are given as the source filed them. The call rests on the fitted dose curve.

The compounds below were run against Beta-2 adrenergic receptor (Homo sapiens) (UniProt P07550) (assay: Adrenergic beta2 receptor (ADRB2) small molecule antagonists, cell-based qHTS assay (AID 1963592; further: nearly all actives have a fitted effect of over 50% in size)). Details: CHO-ADRB2 cells, isoproterenol-stimulated cAMP HTRF ratio, 0.5 h; series mostly up to 92.4 µM; activity change, negative = inhibition: at the top concentration.
Sequence of Beta-2 adrenergic receptor (Homo sapiens) (P07550 whole entry, looked up): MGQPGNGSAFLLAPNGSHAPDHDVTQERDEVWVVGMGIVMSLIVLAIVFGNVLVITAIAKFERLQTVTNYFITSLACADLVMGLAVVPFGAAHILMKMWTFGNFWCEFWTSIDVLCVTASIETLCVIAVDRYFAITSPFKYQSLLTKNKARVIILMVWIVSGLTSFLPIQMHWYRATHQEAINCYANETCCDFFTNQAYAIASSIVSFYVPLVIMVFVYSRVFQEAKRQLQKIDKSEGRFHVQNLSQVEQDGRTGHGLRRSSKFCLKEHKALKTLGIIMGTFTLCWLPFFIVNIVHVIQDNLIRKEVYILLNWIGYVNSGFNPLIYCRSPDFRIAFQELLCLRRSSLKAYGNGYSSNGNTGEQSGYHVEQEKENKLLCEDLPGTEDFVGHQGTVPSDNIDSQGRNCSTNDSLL
How it was run: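 Assay format: CHO-ADRB2 cells, 18-20hr seeding at 37C/5% CO2, then compound plus 1nM isoproterenol agonist mix for 0.5hr RT. Homogeneous time-resolved fluorescence cAMP detection after 1hr, expressed as 665/615 nm ratio.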
`Cc1ccc(N)cc1Cl` was tested, and the Potency was “inactive”. `O=C(O)COc1cc(Cl)c(Cl)cc1Cl` was tested, and the Potency was “inactive”. In the case of `Clc1ccc(Cl)c(Cl)c1`, the Potency is reported as “inactive”. In the case of `CCOC(=O)CC(SP(=O)(OC)OC)C(=O)OCC` (stereo unspecified), the Potency is reported as “inactive”. `CCCC[n+]1ccc(C)cc1` was tested, and the Potency was “inactive”. In the case of `CCCCCCCCCCCCCCCCn1cc[n+](C)c1`, the Potency is reported as “inactive”. In the case of `COc1ccc(N)cc1`, the Potency is reported as “inactive”. For `O=C(O)c1ccc(=O)[nH]c1`, the “activity change, negative = inhibition” value was 0.7% [at 42.5 µM] (inactive). `O=[N+]([O-])c1cc(Cl)c(Cl)c(Cl)c1` was tested, and the “activity change, negative = inhibition” value was 0.155% (inactive). For `c1ccc(NNc2ccccc2)cc1`, the Potency was “inactive”. In the case of `CCCSC(=O)Cl`, the “activity change, negative = inhibition” value is reported as 9.12% (inactive). With `COCCl` the Potency was “inactive”. With `O=C1C2CC=CCC2C(=O)N1SC(Cl)(Cl)Cl` (stereo unspecified) the “activity change, negative = inhibition” value was -11.2% (inactive). For `CNC(=O)N(C)c1nnc(C(C)(C)C)s1`, the Potency was “inactive”. With `COc1cc(N)c(Cl)cc1C(=O)NC1CN2CCC1CC2` (stereo unspecified) the “activity change, negative = inhibition” value was -7.73% [at 42.5 µM] (inactive). For `CCCCCCCCCl`, the Potency was “inactive”. `COc1cc(OC)nc(NC(=O)NS(=O)(=O)c2ncccc2C(=O)N(C)C)n1` was tested, and the “activity change, negative = inhibition” value was -10.2% (inactive). In the case of `NC(=S)c1c(Cl)cccc1Cl`, the “activity change, negative = inhibition” value is reported as -6.66% (inactive). `NNC(N)=S` was tested, and the Potency was “inactive”. In the case of `OCCCCO`, the Potency is reported as “inactive”. In the case of `NNC(=O)c1ccccc1`, the “activity change, negative = inhibition” value is reported as -16.7% (inactive). With `CCCCCCCCCCCCCCCCCC(=O)O` the Potency was “inactive”. In the case of `O=C(NC(=O)c1c(F)cccc1F)Nc1ccc(Cl)cc1`, the Potency is reported as “inactive”. For `Nc1ccc(Cl)c(Cl)c1`, the Potency was “inactive”. For `CCOP(=O)(OCC)OP(=O)(OCC)OCC`, the “activity change, negative = inhibition” value was -6.89% (inactive). With `CC1C=[C-]C=C1.[C-]#[O+].[C-]#[O+].[C-]#[O+].[Mn]` the Potency was “inactive”. For `CCOP(=O)(OCC)SCCSCC`, the Potency was “inactive”. `CCCCCCCCCCCCCCCC[N+](C)(C)C` was tested, and the Potency was “inactive”. In the case of `CC(C)=C[C@@H]1[C@@H](C(=O)OCc2coc(Cc3ccccc3)c2)C1(C)C`, the Potency is reported as “inactive”. For `CCCCCCCCCC(CC)c1ccc(S(=O)(=O)O)cc1` (stereo unspecified), the Potency was “inactive”. For `COP(=S)(OC)Oc1cc(Cl)c(Cl)cc1Cl`, the Potency was “inactive”. In the case of `CC(=O)C(C)(C)C`, the “activity change, negative = inhibition” value is reported as -4.94% (inactive). With `CCOP(=O)(CN(CCO)CCO)OCC` the “activity change, negative = inhibition” value was 2.27% (inactive). `c1ccc(Nc2ccc3ccccc3c2)cc1` was tested, and the Potency was “inactive”. For `Nc1ccc(Cl)cc1N`, the “activity change, negative = inhibition” value was -11.9% (inactive). In the case of `C1CN2CCN1CC2`, the Potency is reported as “inactive”.

What follows are compounds tested against Beta-2 adrenergic receptor (Homo sapiens) (UniProt P07550) (assay: Adrenergic beta2 receptor (ADRB2) small molecule agonists, cell-based qHTS assay (AID 1963593;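 further: CHO cells stably overexpressing human ADRB2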)). Details: CHO-ADRB2 cells, cAMP HTRF, 30 min; series mostly up to 92.4 µM; activation: at the top concentration.
How it was run: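 CHO cells stably over-expressing ADRB2 were plated overnight at 37C, then dosed with compounds plus a stimulation mix containing 100uM IBMX and 25uM Ro-20-1724 for 0.5hr at room temperature. cAMP was measured by HTRF competition, 1hr.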
With `Cc1ccc(N)cc1Cl` the Potency was “inactive”. In the case of `Cc1ncc(CNC(=O)N(CCCl)N=O)c(N)n1`, the “activation” value is reported as 6.67% [at 42.5 µM] (inactive). In the case of `Clc1ccc(Cl)c(Cl)c1`, the Potency is reported as “inactive”. `CCCCCCCCCCCCCCCCn1cc[n+](C)c1` was tested, and the Potency was “inactive”. For `COc1ccc(N)cc1`, the Potency was “inactive”. For `O=C(O)c1ccc(=O)[nH]c1`, the “activation” value was 17.6% [at 42.5 µM] (inactive). With `c1ccc(NNc2ccccc2)cc1` the “activation” value was 7.75% (inactive). With `CCCSC(=O)Cl` the “activation” value was -7.23% (inactive). `COCCl` was tested, and the “activation” value was 4.39% [at 42.5 µM] (inactive). In the case of `COc1cc(N)c(Cl)cc1C(=O)NC1CN2CCC1CC2` (stereo unspecified), the “activation” value is reported as 4.74% [at 42.5 µM] (inactive). `CCCCCCCCCl` was tested, and the Potency was “inactive”. In the case of `OCCCCO`, the “activation” value is reported as 3.59% (inactive). `CCCCCCCCCCCCCCCCCC(=O)O` was tested, and the Potency was “inactive”. In the case of `Nc1ccc(Cl)c(Cl)c1`, the “activation” value is reported as 24.9% (inactive). `CCOP(=O)(OCC)OP(=O)(OCC)OCC` was tested, and the “activation” value was 18.6% (inactive). In the case of `CCOP(=O)(OCC)SCCSCC`, the “activation” value is reported as 17.8% (inactive). `CCCCCCCCCCCCCCCC[N+](C)(C)C` was tested, and the Potency was “inactive”. With `CC(C)=C[C@@H]1[C@@H](C(=O)OCc2coc(Cc3ccccc3)c2)C1(C)C` the Potency was “inactive”. `CCCCCCCCCC(CC)c1ccc(S(=O)(=O)O)cc1` (stereo unspecified) was tested, and the “activation” value was -3.14% (inactive). With `CCOP(=O)(CN(CCO)CCO)OCC` the “activation” value was -20.8% (inactive). `Nc1ccc(Cl)cc1N` was tested, and the “activation” value was -39.7% (inactive). `COC(=O)c1ccccc1CS(=O)(=O)NC(=O)Nc1nc(OC)cc(OC)n1` was tested, and the “activation” value was -22.3% (inactive). In the case of `C1CN2CCN1CC2`, the “activation” value is reported as 6.15% (inactive).

The compounds below were run against D(2) dopamine receptor (Homo sapiens) (UniProt P14416) (assay: Dopamine D2 receptor (DRD2) small molecule agonists, cell-based qHTS assay (AID 1963594; further: nearly all actives have a fitted effect of over 35% in size; further: potency means the concentration at half of the fitted maximal effect)). Details: HEK293-DRD2 cAMP HTRF, agonist mode, 30 min; series mostly up to 92.4 µM; activation: at the top concentration.
Sequence of D(2) dopamine receptor (Homo sapiens) (P14416 whole entry, looked up): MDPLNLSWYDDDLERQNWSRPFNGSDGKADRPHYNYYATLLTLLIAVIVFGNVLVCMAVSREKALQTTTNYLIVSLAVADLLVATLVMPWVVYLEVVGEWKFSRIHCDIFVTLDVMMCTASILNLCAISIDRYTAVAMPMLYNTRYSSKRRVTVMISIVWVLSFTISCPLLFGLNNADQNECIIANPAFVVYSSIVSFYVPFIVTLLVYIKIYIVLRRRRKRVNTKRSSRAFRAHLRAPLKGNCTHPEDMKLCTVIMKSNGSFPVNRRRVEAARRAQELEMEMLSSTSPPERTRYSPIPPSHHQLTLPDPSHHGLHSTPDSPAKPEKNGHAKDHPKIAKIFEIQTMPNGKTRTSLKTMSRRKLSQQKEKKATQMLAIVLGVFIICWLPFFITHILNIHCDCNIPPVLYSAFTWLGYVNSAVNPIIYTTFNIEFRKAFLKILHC
How it was run: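 HEK293 cells stably expressing DRD2 were cultured 24 h at 37 C, then given Ro20-1724 (0.1 mM final) and compounds for 10 min at room temperature. NKH477 (200nM) was then added for 30 min. cAMP was read by HTRF.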
In the case of `Cc1ccc(N)cc1Cl`, the Potency is reported as “inactive”. In the case of `Cc1ncc(CNC(=O)N(CCCl)N=O)c(N)n1`, the “activation” value is reported as 0.957% [at 42.5 µM] (inactive). In the case of `O=C(O)COc1cc(Cl)c(Cl)cc1Cl`, the Potency is reported as “inactive”. For `Clc1ccc(Cl)c(Cl)c1`, the Potency was “inactive”. With `CCOC(=O)CC(SP(=O)(OC)OC)C(=O)OCC` (stereo unspecified) the Potency was “inactive”. For `CCCC[n+]1ccc(C)cc1`, the Potency was “inactive”. For `CCCCCCCCCCCCCCCCn1cc[n+](C)c1`, the Potency was “inactive”. For `COc1ccc(N)cc1`, the Potency was “inactive”. In the case of `O=C(O)c1ccc(=O)[nH]c1`, the “activation” value is reported as 0.556% [at 42.5 µM] (inactive). With `c1ccc(NNc2ccccc2)cc1` the “activation” value was -4.75% (inactive). In the case of `COCCl`, the Potency is reported as “inactive”. `O=C1C2CC=CCC2C(=O)N1SC(Cl)(Cl)Cl` (stereo unspecified) was tested, and the “activation” value was -6.82% (inactive). `CNC(=O)N(C)c1nnc(C(C)(C)C)s1` was tested, and the Potency was “inactive”. `COc1cc(N)c(Cl)cc1C(=O)NC1CN2CCC1CC2` (stereo unspecified) was tested, and the “activation” value was -23.6% [at 42.5 µM] (inactive). With `CCCCCCCCCl` the Potency was “inactive”. In the case of `COc1cc(OC)nc(NC(=O)NS(=O)(=O)c2ncccc2C(=O)N(C)C)n1`, the “activation” value is reported as -0.557% (inactive). For `NC(=S)c1c(Cl)cccc1Cl`, the “activation” value was -0.125% (inactive). For `NNC(N)=S`, the Potency was “inactive”. `OCCCCO` was tested, and the Potency was “inactive”. `NNC(=O)c1ccccc1` was tested, and the “activation” value was -2.68% (inactive). For `O=C(NC(=O)c1c(F)cccc1F)Nc1ccc(Cl)cc1`, the Potency was “inactive”. With `Nc1ccc(Cl)c(Cl)c1` the Potency was “inactive”. `CC1C=[C-]C=C1.[C-]#[O+].[C-]#[O+].[C-]#[O+].[Mn]` was tested, and the Potency was “inactive”. `CCOP(=O)(OCC)SCCSCC` was tested, and the “activation” value was 3.94% (inactive). `CC(C)=C[C@@H]1[C@@H](C(=O)OCc2coc(Cc3ccccc3)c2)C1(C)C` was tested, and the Potency was “inactive”. For `CCCCCCCCCC(CC)c1ccc(S(=O)(=O)O)cc1` (stereo unspecified), the Potency was “inactive and 54.5 µM (active)”. `COP(=S)(OC)Oc1cc(Cl)c(Cl)cc1Cl` was tested, and the “activation” value was 10.7% (inactive). In the case of `CCOP(=O)(CN(CCO)CCO)OCC`, the “activation” value is reported as 2.62% (inactive). In the case of `c1ccc(Nc2ccc3ccccc3c2)cc1`, the Potency is reported as “inactive”. For `Nc1ccc(Cl)cc1N`, the “activation” value was -0.547% (inactive). `COC(=O)c1ccccc1CS(=O)(=O)NC(=O)Nc1nc(OC)cc(OC)n1` was tested, and the “activation” value was -4.83% (inactive). For `C1CN2CCN1CC2`, the Potency was “inactive”.
